Assay outcomes deposited in PubChem by several laboratories.
HSF1 inh = HSF1 inhibition. actives 0.77% (n = 300,000). activity change, negative = inhibition, % at 7.5 µM (by protocol). NIH3T3-HGL HSE-luciferase, MG132-induced, luminescence 8 h; stronger effect = lower value;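 active = more than half of replicate wells show activity change below -50%, luminescence cut by over half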;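 also: luciferase reports HSF-1 transcriptional activity via heat shock element; 0% = median of DMSO wells and -100% = zero luminescence signal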
aDG glyco up = increases alpha dystroglycan glycosylation; activation, % at 10 µM; AID 624168; Pro5-aDG cells, alpha-DG glycosylation AlphaScreen (IIH6); 0% Pro5, 100% B10-LARGE cell signal; actives 0.22% (n = 360,000);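 active = activation of at least 8% versus controls, or a plate z-score of at least 8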;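 also: Pro5 are CHO cells carrying HIG-tagged alpha-DG that lacks glycosylation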
Dyrk1A ADPGlo = blocks rat Dyrk1A kinase activity. ADP-Glo luminescence, NFATc1 peptide. actives 0.43% (n = 310,000). AID 504441. inhibition, % at 12.5 µM; in the data active = inhibition above about 50%;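 also: plate controls were vehicle with enzyme for no effect and no enzyme for full effect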
HSF1 activator = increases HSF-1 driven luciferase reporter signal; NIH3T3-HGL HSF-1 luciferase reporter, MG132, 8 h; 100% = twice DMSO control signal; activation, % at 9 µM; actives 1.7% (n = 300,000); AID 504408;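 active = mean replicate activation of at least 50% with a set share of replicates each reaching 50%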;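 also: 0% = median of the neutral control wells and 100% = twice that signal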
GC-B act = GC-B (human) receptor activation; P20594; HEK293-GC-B cells, CNP EC30, cGMP TR-FRET; 0% at EC30 CNP, 100% saturating CNP; activation, % at 10 µM; actives 0.11% (n = 370,000); AID 1920062;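 active = activation at 10 µM reaching about 35% in either raw or pattern-adjusted values, limit read from the data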
NPR1 activator = GC-A (human) enzyme activation; P16066; actives 0.14% (n = 370,000); HEK293 GC-A cells, cGMP TR-FRET, EC30 ANP; 0% at EC30 ANP, 100% saturating ANP; activation, % at 10 µM; in the data active = activation above about 40%
* hit, by the source's call; · = not tested or not shown. Compounds with a hit are over-represented: about 2.5% of the library has one in this group of screens.

SMILES | HSF1 inh | aDG glyco up | Dyrk1A ADPGlo | HSF1 activator | GC-B act | NPR1 activator
CC(=O)Nc1ccc(Nc2c3c4c(cccc4n(C)c2=O)C(=O)c2ccccc2-3)cc1 | -4 | 0 | -1 | -9 | 38* | 28
O=S(=O)(Nc1ccc(O)c2ccccc12)c1cccs1 | 7 | 2.7* | -3 | 27 | -2 | 3
COC(=O)C(=Cc1ccc(-c2ccsc2C(=O)OC)o1)C(=O)OC | 31 | 0 | 4 | 43 | 0 | 8
CC(=O)c1ccc(Nc2c3c(nc4ccccc24)CCCC3)cc1 | 22 | 0 | 1 | 66* | -1 | 19
COc1ccc(OCC(=O)Nc2ccc3c(c2)nc(CCn2ccccc2=O)n3C)cc1 | 10 | 0 | -5 | 52* | 1 | -5
COc1cc(C2NC(=O)NC(C)=C2C(=O)OCC2CCCO2)ccc1O (stereo unspecified) | -87* | 0 | -2 | -90 | 0 | -1
O=C(COc1ccc(Br)cc1Br)NC(=O)NC1CCCC1 | -3 | 0 | 4 | 3 | -5 | 4
COc1cccc(NC(=O)CCSc2nnc3scc(-c4ccccc4)n23)c1 | -73* | 0 | -7 | -78 | -11 | -28
NC(c1ccc(F)c(F)c1)c1nc(-c2cncnc2)cs1 (stereo unspecified) | · | 1 | · | · | -8 | -17
NC(=O)c1ccsc1N | -2 | · | · | -10 | · | ·
CCCCCC1CC(=O)N(Cc2ccc(Cl)cc2)C(=O)N1 (stereo unspecified) | 4 | 0 | 0 | 6 | 0 | -1
Oc1ccc(/C(Cc2ccc3ccccc3n2)=N\Nc2ccccc2)c(O)c1 | 16 | 0 | -1 | 29 | -6 | -11
CCCCCn1cnc2c(=S)nc(N)[nH]c21 | 3 | 0 | 6 | 1 | 81* | 75*
COC(=O)C1=NN(C(=O)c2ccccc2)C(O)(c2ccc([N+](=O)[O-])cc2)C1 (stereo unspecified) | 191 | 0 | 8 | 273* | -2 | 1
COc1cc(C(=O)O)cc(NC(=O)c2ccco2)c1OC | -5 | 0 | 2 | -7 | 0 | 2
CC(C)(C)c1ccc(Cn2c(=N)n(CC(O)c3ccco3)c3ccccc32)cc1 (stereo unspecified) | 24 | -1 | -3 | 56* | · | ·
O=C(O)c1cccc(COc2ccc(CO)cc2Cl)c1 | -91* | 0 | 5 | -93 | · | ·
CCC(=O)Nc1cccc(C(=O)/C=C/c2ccc(F)cc2)c1 | 61 | 0 | 3 | 75* | 2 | 4
Cc1occc1-c1nnc(SCC(=O)c2ccccc2)n1CC1CCCO1 (stereo unspecified) | -2 | 0 | -4 | -11 | 2 | 0
Cc1[nH]c2ccccc2c1C(C[N+](=O)[O-])c1ccco1 (stereo unspecified) | 7 | 0 | 5 | 18 | 0 | 2
COc1ccc(/C=N/Nc2nncn2N)cc1Br | 47 | 0 | 24 | 78* | -4 | -1
Cc1ccc(NC(=O)c2ccc([N+](=O)[O-])o2)cc1S(=O)(=O)N1CCOCC1 | 66 | 1 | -2 | 75* | 0 | -8
CC(C)c1ccc(OCc2ccc(C(=O)N3CCCC3)o2)cc1 | 28 | 1 | 5 | 48 | 0 | 2
CCC1(c2ccc(Cl)cc2)NC(=S)N(c2ccc(C)cc2)N1 (stereo unspecified) | 28 | 0 | -6 | 61* | 0 | -1
CCCS(=O)(=O)N1CCC(C(=O)N2CCOCC2)CC1 | 0 | 1 | 5 | 16 | -7 | -7
SMILES | HSF1 inh | aDG glyco up | Dyrk1A ADPGlo | HSF1 activator | GC-B act | NPR1 activator
Cc1ccc(Cn2nnc3c(=O)[nH]c(C4CCN(S(=O)(=O)c5ccccc5F)CC4)nc32)cc1 | -2 | 0 | -3 | 12 | 0 | 0
O=[N+]([O-])c1cc([N+](=O)[O-])c(N2CCOCC2)cc1NCc1ccccc1 | 48 | 0 | 2 | 109* | 8 | 8
S=C(N/N=C/c1ccccc1Cl)Nc1ccccc1 | 30 | 1 | -7 | 72* | -2 | -6
COc1cccc(-n2cnnc2SCC(=O)NC2CC2)c1 | · | 0 | 0 | · | 5 | 1
COc1cc(/C=C(/C#N)C(=O)c2c(C)[nH]c3ccccc23)ccc1OCC#N | 42 | 0 | 6 | 68* | -1 | 14
Cc1ccc(NC(=O)Nc2ccccc2)nc1 | 33 | 0 | 2 | 54* | -2 | -6
O=C(NC(=S)NCC1CCCO1)c1ccc([N+](=O)[O-])cc1 (stereo unspecified) | -5 | 0 | -3 | -3 | 2 | 2
CC(=O)CC[C@@H]1CC[C@]2(CCCN(C(=O)c3ccno3)C2)O1 | · | · | · | · | -4 | 6
COc1cc(/C=C/C(=O)c2ccc(Cl)s2)cc(OC)c1O | 129 | 0 | -2 | 174* | · | ·
CC12CCC(=O)C=C1CCC1C2C(O)CC2(C)C(c3csc(N)n3)CCC12 (stereo unspecified) | · | 2 | 1 | · | 3 | 0
Cc1ccccc1C(=O)N1CCN(c2ccc(NC(=O)c3cccnc3)cc2)CC1 | -10 | 0 | 1 | -17 | 1 | -2
CC1(C)CC(=O)C2=C(C1)OC(N)=C(C#N)C2c1ccccc1 (stereo unspecified) | -54* | 0 | 9 | -61 | 0 | -2
Cc1cccc2cc3c(N)c(C(=O)N4CCOCC4)sc3nc12 | 36 | 0 | 11 | 81* | 0 | 1
O=C(Nc1nc2ccccc2s1)c1cccc(N2C(=O)CCC2=O)c1 | 6 | 0 | 0 | 10 | 0 | 44*
CCOC(=O)N1CCN(c2ncc(C(F)(F)F)cc2Cl)CC1 | -8 | 0 | 0 | -11 | -4 | 2
CC(Oc1ccc(Cl)cc1Cl)c1nc(-c2ccc(NC(=O)c3cccnc3)cc2)no1 (stereo unspecified) | 18 | 14* | 10 | 34 | 2 | -2
COc1ccc(-c2ccc(SCC(=O)Nc3cc(C)on3)nn2)cc1OC | -3 | 0 | -4 | 8 | 10 | 2
CCOC(=O)N1CCN(C(=S)NC(=O)c2ccc(F)c(F)c2)CC1 | 4 | 0 | -1 | 31 | 4 | -2
Cc1cc2[nH]c(=O)c(=O)[nH]c2cc1S(=O)(=O)NC1CCC(C)CC1 (stereo unspecified) | -1 | 0 | -6 | -7 | 6 | 6
CCN(CC)CCCNC(=O)CSc1c2c(nc3cc(Cl)ccc13)CCCC2 | 154 | 0 | 8 | 202* | 5 | -2
